According to PubChem BioAssay:
Inconclusive results are not listed. The source made the active and inactive calls.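 Rule for the calls, unless noted: active = inhibition over a set limit, the all-compound mean plus 3 SD, in both replicate runs; inconclusive = over that limit in just one replicate run; inactive = at or under that limit in both runs.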

Tests used:
[1] = Her2 expression decrease, cell viability multiplex – SKBR3 breast tumor cells, AlphaScreen, ATP viability, primary screen (AID 461;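 active = Her2 level under about 52% in both replicate screens, with viability over 70% of control, limit read from the data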;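 for Her2 level: lower value means less Her2 protein in the cells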;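 for viability: percent of carrier control wells set as 100% viability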); details: SKBR3 Her2 protein level, 18-24 h, measured here: SKBR3 viability, ATP luminescence, at 10 µM
[2] = target: Receptor tyrosine-protein kinase erbB-2 (Homo sapiens) (UniProt P04626); experiment: as above; details: 18-24 h, at 10 µM, stronger effect = lower value
[3] = reduced viability of SK-BR-3 breast cancer cells – cell-based, 24 h, human, pilot screen (AID 572;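 active = viability at or below 10% of carrier control in both of two separate runs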;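 note: compound exposure lasted between 18 and 24 h rather than exactly 24 h; 100% = carrier-treated control wells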); details: SK-BR-3 viability, CellTiter-Glo luminescence, at 10 µM, stronger effect = lower value
[4] = HUVEC growth inhibition – cell-based, human, primary screen (AID 575;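 active = viability at or below 30% in both replicate assays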;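 note: 100% = median of untreated cell wells with 0.1% DMSO on each plate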); details: HUVEC proliferation, CellTiter-Glo luminescence, 72 h; at 10 µM; stronger effect = lower value
[5] = H69AR cell proliferation blockers – human, duplicate replicates, primary screen (AID 580;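 active = viability at or under a set limit in both replicates, limit being median viability minus 3 SD, cut at about 48% in these data, passing the limit was not always enough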;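 note: 100% = mean luminescence of untreated wells and 0% = no signal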); details: H69AR lung tumor cells viability, ATP luminescence, 72 h; at 10 µM; stronger effect = lower value
[6] = MRP1 drug-resistance reversers in H69AR cells – cell-based, doxorubicin co-treatment, pilot screen (AID 601;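 active = viability loss from added drug above about 55%, and viability with drug at most 40%, in both replicates, limit read from the data, passing the limit was not always enough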); details: CellTiter-Glo, 72 h, at 10 µM; for differential viability (reversal): stronger effect = higher value
[7] = yeast transport mutant growth inhibition pilot in 384-well plates, post-Golgi transport modulator project (AID 636; in the data active = inhibition above about 31%); details: absorbance 615 nm, about 18 h, stronger effect = higher value
[8] = growth suppression of yeast trafficking mutant, preliminary HTS, modulators of trafficking downstream of Golgi apparatus project, 1536-format plate, OD 615 nm (AID 637; in the data active = inhibition above about 30%); details: yeast transport mutant growth, absorbance 615 nm, 18 h; stronger effect = higher value
[9] = S. cerevisiae growth inhibition in permissive medium (OD615), pilot counter-assay for S. cerevisiae lifespan shortening project, permissive growth control (AID 705;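 active = growth inhibition above 25% in both replicates, a cutoff set 3 SD above the mean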); details: OD615, 24 h, at 10 µM, stronger effect = higher value
[10] = S. cerevisiae growth inhibition in restrictive medium, OD615, pilot screen, restrictive growth control, yeast lifespan reduction project (AID 706;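 active = growth inhibition above a set limit, 3 SD over mean compound inhibition, in both replicates, cut at about 43% in these data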;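 note: modified DeaD lifespan yeast strain shifted to restrictive glucose medium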); details: OD615, 48 h, at 10 µM, stronger effect = higher value
[11] = doxorubicin toxicity protection in MRP-1 cells – H69AR cells, CellTiter-Glo, duplicate, MRP-1 activator project, pilot screen (AID 807;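 active = viability increase at or above a cutoff of the median across tested compounds plus 3 SD, cut at about 8.5% in these data, passing the limit was not always enough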;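 note: compound pretreatment 18-22 h then 72 h combined with doxorubicin; 0% = doxorubicin alone and 100% = vehicle without doxorubicin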); details: H69AR viability with doxorubicin, CellTiter-Glo luminescence; at 10 µM; stronger effect = higher value
[12] = viability of HCT116 without oncogenic beta-catenin – human colon tumor cells, pilot screen (AID 823;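 active = cell viability at or below a set limit in both duplicate runs, the limit being the all-compound median minus 4 SD, cut at about 23% in these data, passing the limit was not always enough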;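 note: 0% = wells killed by 20 µM Hyamine and 100% = untreated DMSO cell wells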); details: HCT116 beta-catenin knockout viability, CellTiter-Glo, 60 h; at 10 µM; stronger effect = lower value
[13] = viability of PTEN-null HCT116 cells – cell-based, HCT116 clonal line, CellTiter-Glo, pilot screen (AID 824;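 active = viability at or below 27.92% in each of two runs, the all-compound median minus 4 SD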;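 note: 0% = 20 µM Hyamine control and 100% = vehicle cell control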); details: HCT116 PTEN-deleted viability, 60 h, at 10 µM, stronger effect = lower value
[14] = RAM pathway blockade in budding yeast – dse1pr::URA3 reporter, 5-FOA selection, pilot screen (AID 869);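 note: 0% = DMSO wells with no growth and 100% = 10 µM 1-NA-PP1 with full growth; RAM network block rescues cells from 5-FOA so hits raise OD615 growth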; details: S. cerevisiae dse1pr::URA3 5-FOA growth, OD615, 2 d; at 10 µM; stronger effect = higher value; strain carries analog-sensitive mutant Cbk1 kinase
[15] = RAM signaling pathway blockade in yeast – S. cerevisiae, Pdr1DBD-CYC8 efflux-inhibited sensitized strain, primary screen (AID 1298;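 active = RAM network inhibition above 8.4% in each of two replicates, 3 SD over the compound average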;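 note: 0% = DMSO untreated cells without growth and 100% = 10 µM 1-NA-PP1 full growth; higher means more yeast growth rescued from 5-FOA killing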); details: S. cerevisiae cbk1-as DSE1-URA3 strain, 5-FOA growth OD615, 2 d; at 50 µM; stronger effect = higher value
[16] = H69AR cells + 2 uM doxorubicin, measured here: viability with 2 uM doxorubicin, stronger effect = lower value
[17] = H69AR cells, compound alone cytotoxicity

Receptor tyrosine-protein kinase erbB-2 (Homo sapiens), sequence (P04626 whole entry, looked up): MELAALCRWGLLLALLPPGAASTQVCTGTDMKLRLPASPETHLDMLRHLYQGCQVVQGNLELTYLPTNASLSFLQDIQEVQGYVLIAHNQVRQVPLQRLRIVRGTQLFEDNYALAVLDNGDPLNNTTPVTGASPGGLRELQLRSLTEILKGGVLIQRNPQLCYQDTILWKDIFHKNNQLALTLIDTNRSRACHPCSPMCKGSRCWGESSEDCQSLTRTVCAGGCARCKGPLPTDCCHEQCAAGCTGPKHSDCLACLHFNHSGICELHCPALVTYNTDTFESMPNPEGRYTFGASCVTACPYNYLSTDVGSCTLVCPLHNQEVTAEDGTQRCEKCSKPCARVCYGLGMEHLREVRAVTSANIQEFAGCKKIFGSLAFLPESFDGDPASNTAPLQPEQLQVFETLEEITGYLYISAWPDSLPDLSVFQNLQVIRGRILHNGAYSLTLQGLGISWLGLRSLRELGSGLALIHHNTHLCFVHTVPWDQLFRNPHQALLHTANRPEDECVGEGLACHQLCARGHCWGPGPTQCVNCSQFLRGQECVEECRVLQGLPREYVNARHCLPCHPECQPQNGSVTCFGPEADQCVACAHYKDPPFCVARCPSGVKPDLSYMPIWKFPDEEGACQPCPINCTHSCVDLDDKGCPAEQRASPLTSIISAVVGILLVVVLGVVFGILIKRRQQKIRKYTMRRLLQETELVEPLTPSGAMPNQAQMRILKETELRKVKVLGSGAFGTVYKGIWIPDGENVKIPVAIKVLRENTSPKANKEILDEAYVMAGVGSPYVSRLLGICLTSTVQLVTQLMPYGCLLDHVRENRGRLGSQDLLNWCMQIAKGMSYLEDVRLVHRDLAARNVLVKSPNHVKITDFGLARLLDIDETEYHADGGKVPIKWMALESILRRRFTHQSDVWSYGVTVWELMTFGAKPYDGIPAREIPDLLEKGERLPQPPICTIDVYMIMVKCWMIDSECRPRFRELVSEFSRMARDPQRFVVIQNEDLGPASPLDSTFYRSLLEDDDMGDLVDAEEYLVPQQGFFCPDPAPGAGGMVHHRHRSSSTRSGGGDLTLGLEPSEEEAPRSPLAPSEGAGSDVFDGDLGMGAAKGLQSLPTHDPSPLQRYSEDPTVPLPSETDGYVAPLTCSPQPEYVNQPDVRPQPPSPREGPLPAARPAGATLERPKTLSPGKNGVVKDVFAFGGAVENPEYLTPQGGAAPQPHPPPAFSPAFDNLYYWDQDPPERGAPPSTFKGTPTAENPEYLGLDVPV

Row | Structure (SMILES) | viability [1] | Her2 level [2] | viability [3] | viability [4] | viability [5] | differential viability (reversal) ([6]; H69AR cells + 2 uM doxorubicin) | viability [6, 16] | viability [6, 17] | inhibition [7] | inhibition [8] | growth inhibition [9] | growth inhibition [10] | viability increase [11] | viability [12] | viability [13] | inhibition [14] | RAM network inhibition [15]
1 | Cc1ccccc1Cn1ccc(NC(=O)c2onc(C)c2Cl)n1 | 107% | 106% (inactive) | 107% (inactive) | 93.6% (inactive) | 100% (inactive) | 16.8% (inactive) | 83.6% | 100% | -4% (inactive) | -4.17% (inactive) | -7.95% (inactive) | 2.75% (inactive) | 4.68% (inactive) | 103% (inactive) | 91.2% (inactive) | 1.72% (inactive) | 4.82% (inactive)
2 | COc1ccccc1NC(=O)C1(C)Cc2ccccc2C(=O)O1 (stereo not drawn) | 106% | 108% (inactive) | 106% (inactive) | 102% (inactive) | 91.7% (inactive) | 2.89% (inactive) | 88.8% | 91.7% | -2.82% (inactive) | 0.67% (inactive) | -6.73% (inactive) | 5.93% (inactive) | -0.93% (inactive) | 107% (inactive) | 99.8% (inactive) | 1.77% (inactive) | 5.4% (inactive)
3 | COc1ccc(N(CC(=O)Nc2ccc3c(c2)OCO3)S(=O)(=O)c2c(C)nn(C)c2C)cc1 | 90.5% | 90.5% (inactive) | 90.5% (inactive) | 118% (inactive) | 99% (inactive) | 13.8% (inactive) | 85.1% | 99% | -0.38% (inactive) | 1% (inactive) | -8.51% (inactive) | -11.5% (inactive) | -2.78% (inactive) | 93.3% (inactive) | 90.5% (inactive) | 2.33% (inactive) | 3.88% (inactive)
4 | COC(=O)C1=C(C)Nc2nnnn2C1c1ccc(Cl)cc1Cl (stereo not drawn) | 110% | 80% (inactive) | 110% (inactive) | 114% (inactive) | 93.3% (inactive) | -5.04% (inactive) | 98.4% | 93.3% | -1.97% (inactive) | -0.63% (inactive) | 2.67% (inactive) | -1.33% (inactive) | -5.06% (inactive) | 98% (inactive) | 91.5% (inactive) | 0.54% (inactive) | 0.11% (inactive)
5 | CCOC(=O)C(C(=O)OCC)C(C)C#CCN1CCCCC1 (stereo not drawn) | 91.5% | 116% (inactive) | 91.5% (inactive) | 87.2% (inactive) | 90.4% (inactive) | 1.13% (inactive) | 89.2% | 90.4% | -3.08% (inactive) | -5.5% (inactive) | -2.21% (inactive) | -1.49% (inactive) | -2.18% (inactive) | 93.9% (inactive) | 97% (inactive) | -0.12% (inactive) | 7.5% (inactive)
6 | CC1CCCN(C(=O)C23CCC(C)(C(=O)C2)C3(C)C)C1 (stereo not drawn) | 99% | 92% (inactive) | 99% (inactive) | 103% (inactive) | 108% (inactive) | 15.3% (inactive) | 92.6% | 108% | -2.43% (inactive) | -3.17% (inactive) | -7.46% (inactive) | -8.69% (inactive) | -2.08% (inactive) | 97.7% (inactive) | 102% (inactive) | -0.565% (inactive) | 4.55% (inactive)
7 | C=CCSc1nc(N)c2c(C)c(C)sc2n1 | 98.5% | 70.5% (inactive) | 98.5% (inactive) | 86.5% (inactive) | 88% (inactive) | 4.54% (inactive) | 83.5% | 88% | -0.52% (inactive) | -8.33% (inactive) | -10.6% (inactive) | -14% (inactive) | -3.58% (inactive) | 95.3% (inactive) | 92.4% (inactive) | 0.34% (inactive) | 8.79% (inactive)
8 | COc1c(C(=O)Nc2c(C)n(C)n(-c3ccccc3)c2=O)ccc2ccccc12 | 97% | 104% (inactive) | 97% (inactive) | 99.3% (inactive) | 113% (inactive) | 25.5% (inactive) | 87% | 113% | -1.07% (inactive) | -6.45% (inactive) | -2.42% (inactive) | -6.28% (inactive) | -0.81% (inactive) | 98.8% (inactive) | 98.3% (inactive) | 0.775% (inactive) | 4.37% (inactive)
9 | COc1ccc2c(c1OC)C(=O)OC2CC(=O)c1ccc(O)cc1 (stereo not drawn) | 100% | 111% (inactive) | 100% (inactive) | 106% (inactive) | 87.3% (inactive) | -3.06% (inactive) | 90.4% | 87.3% | 1.3% (inactive) | -4.17% (inactive) | -11.6% (inactive) | -10.6% (inactive) | -0.29% (inactive) | 102% (inactive) | 107% (inactive) | 0.365% (inactive) | 4.28% (inactive)
10 | COC(=O)CCC(=O)Nc1ccc(OC)cc1 | 104% | 84% (inactive) | 104% (inactive) | 121% (inactive) | 85.1% (inactive) | -13.2% (inactive) | 98.3% | 85.1% | -6.22% (inactive) | 0.98% (inactive) | -2.88% (inactive) | -6.16% (inactive) | -1.06% (inactive) | 98.6% (inactive) | 101% (inactive) | 0.605% (inactive) | 2.52% (inactive)
11 | CCOC(=O)Cc1nnc(NC(=O)c2ccccc2OCC)s1 | 100% | 92.5% (inactive) | 100% (inactive) | 103% (inactive) | 98% (inactive) | 9.93% (inactive) | 88.1% | 98% | 0% (inactive) | -4.26% (inactive) | -9.41% (inactive) | -14.8% (inactive) | -0.28% (inactive) | 102% (inactive) | 102% (inactive) | 1.33% (inactive) | 3.5% (inactive)
12 | COc1cc(C2NC(=O)NC(C)=C2C(=O)OCC2CCCO2)ccc1O (stereo not drawn) | 90.5% | 86.5% (inactive) | 90.5% (inactive) | 94.4% (inactive) | 103% (inactive) | 5.47% (inactive) | 97.4% | 103% | -6.08% (inactive) | -2.13% (inactive) | -7.94% (inactive) | -14.9% (inactive) | -1.14% (inactive) | 91.1% (inactive) | 88.3% (inactive) | 1.59% (inactive) | 1.93% (inactive)
13 | CCN(CC)C(=O)Oc1ccc(NC(C)=O)cc1 | 88.5% | 108% (inactive) | 88.5% (inactive) | 97.4% (inactive) | 93.6% (inactive) | -0.975% (inactive) | 94.6% | 93.6% | 0.91% (inactive) | -6.33% (inactive) | -4.01% (inactive) | -12% (inactive) | -0.49% (inactive) | 105% (inactive) | 108% (inactive) | 1.06% (inactive) | 1.82% (inactive)
14 | Cc1nn(C(=O)c2ccc3c(c2)OCO3)c(N)c1-c1ccccc1 | 102% | 95% (inactive) | 102% (inactive) | 98.3% (inactive) | 94.2% (inactive) | 9.75% (inactive) | 84.5% | 94.2% | -1.47% (inactive) | 2.13% (inactive) | 3.15% (inactive) | 5.03% (inactive) | -2.76% (inactive) | 99.2% (inactive) | 98.2% (inactive) | 0.585% (inactive) | 1.02% (inactive)
15 | CCCSC1=C(C#N)C(c2cc(OC)ccc2OC)CC(=O)N1 (stereo not drawn) | 93% | 92% (inactive) | 93% (inactive) | 98.3% (inactive) | 89.1% (inactive) | 5.96% (inactive) | 83.1% | 89.1% | -4.4% (inactive) | -0.33% (inactive) | -0.855% (inactive) | -3.12% (inactive) | -0.44% (inactive) | 92.5% (inactive) | 92.9% (inactive) | 1.42% (inactive) | 0.78% (inactive)
16 | CC(C)(C)SCCNC(=O)COc1ccc(Cl)cc1 | 94.5% | 90% (inactive) | 94.5% (inactive) | 113% (inactive) | 109% (inactive) | 19.5% (inactive) | 89.4% | 109% | -6.89% (inactive) | 4.1% (inactive) | -8.49% (inactive) | -12% (inactive) | 0.22% (inactive) | 96.2% (inactive) | 96.9% (inactive) | -0.23% (inactive) | 4.53% (inactive)
17 | Cc1nc2sc(C(c3cccs3)N3CC(C)CC(C)C3)c(O)n2n1 (stereo not drawn) | 89.5% | 92% (inactive) | 89.5% (inactive) | 108% (inactive) | 95.2% (inactive) | 1.38% (inactive) | 93.8% | 95.2% | -0.27% (inactive) | 8.85% (inactive) | -11.2% (inactive) | -10.1% (inactive) | -2.1% (inactive) | 107% (inactive) | 95.2% (inactive) | 1.53% (inactive) | 5.64% (inactive)
18 | Cc1c(NC(=O)c2ccc(CN3CCc4ccccc4C3)cc2)c(=O)n(-c2ccccc2)n1C | 95% | 109% (inactive) | 95% (inactive) | 94.3% (inactive) | 98.8% (inactive) | 4.51% (inactive) | 94.3% | 98.8% | -5.64% (inactive) | -4.83% (inactive) | -4.14% (inactive) | -6.79% (inactive) | 0.51% (inactive) | 79.6% (inactive) | 84.4% (inactive) | 0.845% (inactive) | 5.97% (inactive)
19 | O=C1c2ccccc2C(=O)N1C/C=C/CN1C(=O)c2ccccc2C1=O | 85% | 91.5% (inactive) | 85% (inactive) | 86.5% (inactive) | 82.8% (inactive) | -9.46% (inactive) | 92.3% | 82.8% | -3.46% (inactive) | -0.33% (inactive) | 2.25% (inactive) | -1.58% (inactive) | -1.04% (inactive) | 90.3% (inactive) | 102% (inactive) | 3.1% (inactive) | 4.65% (inactive)
